Key:
Settings in all cases: concentration: 1 μM, replicates: in singlicate; n = 1
[1] = test system: PIP5K1A
[2] = test system: PIP5K1C
[3] = test system: PIP5K2B
[4] = test system: T1, PIP5K2C
T1 construct: gene PIP4K2C

[5] = test system: T2, PKAC-alpha
T2 construct: gene PRKACA

[6] = test system: T3, PKAC-beta
T3 construct: gene PRKACB

[7] = test system: PKMYT1
[8] = test system: PKN1
[9] = test system: PKN2
[10] = test system: PLK1
[11] = test system: PLK2
[12] = test system: PLK3
[13] = test system: PLK4
[14] = test system: PRKCD
[15] = test system: PRKCE
[16] = test system: PRKCH
[17] = test system: PRKCI
[18] = test system: PRKCQ
[19] = test system: PRKD1
[20] = test system: PRKD2
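Also: KINOMEscan kinase panel screen.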

SMILES | %Inh [1] [%] | %Inh [2] [%] | %Inh [3] [%] | %Inh [4] [%] | %Inh [5] [%] | %Inh [6] [%] | %Inh [7] [%] | %Inh [8] [%] | %Inh [9] [%] | %Inh [10] [%] | %Inh [11] [%] | %Inh [12] [%] | %Inh [13] [%] | %Inh [14] [%] | %Inh [15] [%] | %Inh [16] [%] | %Inh [17] [%] | %Inh [18] [%] | %Inh [19] [%] | %Inh [20] [%]
COc1ccc(C2=C(Nc3cccc(O)c3)C(=O)NC2=O)cc1 [SB-390766] | 4 | 82 | 0 | 10 | 0 | 0 | 13 | 0 | 38 | 95.9 | 0 | 0 | 13 | 0 | 49 | 0 | 18 | 0 | 0 | 4
CCn1cnc2c(NCc3ccccc3)ncnc21 [SKF-96418] | 21 | 22 | 0 | 0 | 0 | 0 | 0 | 0 | 0 | 14 | 25 | 34 | 1 | 3 | 29 | 0 | 0 | 0 | 0 | 0
O=C(Nc1n[nH]c2nc(-c3ccccc3O)ccc12)C1CC1 [SB-711880] | 0 | 77 | 0 | 43 | 0 | 0 | 7 | 0 | 0 | 0 | 0 | 0 | 0 | 25 | 0 | 0 | 27 | 0 | 0 | 5
c1ccc(Oc2ccc(Nc3ccnc4cc(-c5ccc(CN6CCCCC6)o5)ccc34)cc2)nc1 [GW567143] | 9 | 47 | 0 | 48 | 2 | 0 | 0 | 0 | 0 | 5 | 0 | 0 | 44 | 7 | 0 | 5 | 0 | 10 | 0 | 12
COc1cccc(C2=C(Nc3cccc(O)c3)C(=O)NC2=O)c1 [SB-390771] | 0 | 39 | 14 | 38 | 0 | 0 | 9 | 100 | 0 | 0 | 0 | 0 | 15 | 20 | 27 | 19 | 16 | 98.4 | 0 | 0
O=C(Nc1n[nH]c2cc(-c3cccs3)ccc12)C1CC1 [SB-731284] | 21 | 96.7 | 15 | 35 | 0 | 0 | 0 | 5 | 0 | 64 | 9 | 28 | 29 | 17 | 11 | 0 | 0 | 0 | 0 | 0
Cc1cc(-c2ccnc(Nc3cccc(C#N)c3)n2)cc(C)c1O [GSK1440913] | 11 | 70 | 61 | 94.9 | 3 | 0 | 6 | 0 | 14 | 0 | 0 | 0 | 15 | 0 | 6 | 5 | 5 | 12 | 0 | 0
COC(=O)Nc1nc2cc(Oc3ccc(NC(=O)Nc4cccc(SC)c4)cc3)ccc2[nH]1.Cl [GW697999] | 56 | 62 | 20 | 40 | 0 | 4 | 0 | 0 | 0 | 0 | 0 | 0 | 0 | 1 | 11 | 4 | 0 | 0 | 3 | 10
CN(c1ccc(F)c(NC(=O)c2cccc(OC(C)(C)C#N)c2Cl)c1)c1ccc2nc(NC(=O)C3CC3)sc2n1 | 34 | 0 | 3 | 0 | 17 | 0 | 4 | 4 | 0 | 0 | 0 | 0 | 0 | 0 | 0 | 16 | 4 | 5 | 0 | 3
Cc1ccc(NC(=O)c2ccnc(N3CCCCC3)c2)cc1-c1ccc(C(=O)NCC2CC2)cc1 [GW775610] | 0 | 5 | 0 | 14 | 0 | 10 | 8 | 0 | 0 | 0 | 0 | 0 | 24 | 9 | 9 | 0 | 6 | 2 | 0 | 0
COc1cc(Nc2nccc(N3CCC(NC(=O)Nc4ccc5c(c4)OCO5)C3)n2)cc(OC)c1OC (centres unmarked) [GSK1379766] | 19 | 56 | 0 | 92.3 | 0 | 0 | 0 | 35 | 0 | 2 | 0 | 2 | 48 | 0 | 8 | 0 | 11 | 0 | 0 | 0
CN(C)c1ncnc2nc[nH]c12 [SKF-31736] | 0 | 0 | 0 | 10 | 0 | 0 | 4 | 0 | 1 | 12 | 20 | 30 | 1 | 0 | 3 | 0 | 0 | 0 | 0 | 0
Cc1cccc(Nc2nc(N[C@H]3CCCC[C@H]3N)ncc2C(N)=O)c1.Cl [GSK986310] | 0 | 63 | 9 | 12 | 19 | 29 | 16 | 34 | 9 | 1 | 0 | 0 | 16 | 53 | 56 | 43 | 28 | 53 | 50 | 56
CCn1c(-c2nonc2N)nc2c(-c3ccccc3)ncc(OCCCN)c21.O=C(O)C(F)(F)F.O=C(O)C(F)(F)F [GSK260205] | 35 | 87 | 10 | 29 | 97.6 | 97.7 | 0 | 84 | 0 | 0 | 0 | 0 | 0 | 97.9 | 97.3 | 95.6 | 69 | 93 | 91.2 | 93.6
CNc1nccc(-c2ccc3c(N)n[nH]c3c2)n1 [GSK2206003] | 54 | 60 | 32 | 35 | 23 | 4 | 4 | 0 | 0 | 6 | 0 | 0 | 0 | 27 | 15 | 25 | 17 | 9 | 19 | 20
COc1ccc(C)c(Nc2ccnc(Nc3ccc(-c4cnc[nH]4)cc3)n2)c1.Cl [GW784041] | 0 | 33 | 33 | 67 | 8 | 22 | 2 | 0 | 0 | 11 | 0 | 0 | 15 | 30 | 12 | 0 | 25 | 0 | 16 | 12
Nc1ncnc2scc(-c3ccc(NC(=O)Cc4cc(F)ccc4F)cc3)c12.O=C(O)C(F)(F)F [SB-731254-M] | 0 | 0 | 0 | 0 | 13 | 15 | 23 | 4 | 26 | 9 | 66 | 47 | 35 | 27 | 2 | 34 | 43 | 3 | 0 | 0

SMILES | %Inh [1] [%] | %Inh [2] [%] | %Inh [3] [%] | %Inh [4] [%] | %Inh [5] [%] | %Inh [6] [%] | %Inh [7] [%] | %Inh [8] [%] | %Inh [9] [%] | %Inh [10] [%] | %Inh [11] [%] | %Inh [12] [%] | %Inh [13] [%] | %Inh [14] [%] | %Inh [15] [%] | %Inh [16] [%] | %Inh [17] [%] | %Inh [18] [%] | %Inh [19] [%] | %Inh [20] [%]
COC(=O)Nc1nc2ccc(Oc3ccc(CC(=O)Nc4cc(C(F)(F)F)ccc4F)cc3)cc2[nH]1 [GW680903] | 7 | 37 | 2 | 31 | 0 | 0 | 0 | 0 | 0 | 0 | 0 | 0 | 0 | 0 | 9 | 0 | 17 | 0 | 0 | 0
COc1cc(Nc2nccc(N3CCC(NS(=O)(=O)c4ccc(NC(C)=O)cc4)CC3)n2)cc(OC)c1OC [GSK1379825] | 11 | 56 | 0 | 77 | 0 | 0 | 40 | 16 | 0 | 4 | 0 | 29 | 27 | 0 | 14 | 35 | 19 | 26 | 0 | 0
CCNC(=O)/C=C/c1n[nH]c2cc(Sc3ccccc3C(=O)NC)ccc12 | 0 | 0 | 33 | 0 | 4 | 21 | 30 | 0 | 17 | 0 | 17 | 18 | 91.9 | 6 | 3 | 0 | 5 | 0 | 3 | 14
N#CC1(c2cccc(C(=O)Nc3cccc(Oc4ccc5nc(NC(=O)C6CC6)sc5n4)c3)c2)CC1 | 3 | 59 | 0 | 23 | 34 | 0 | 0 | 0 | 0 | 13 | 5 | 21 | 0 | 5 | 9 | 0 | 18 | 40 | 40 | 0
Cc1ccc(NC(=O)c2cccc(N3CCCCC3)c2)cc1-c1ccc(C(=O)NCC2CC2)cc1 [GSK1917008] | 0 | 25 | 8 | 0 | 0 | 14 | 0 | 17 | 0 | 0 | 0 | 0 | 0 | 10 | 3 | 19 | 5 | 0 | 0 | 0
COc1cccc(CC(=O)N2CCc3cc(-c4cn(C)c5ncnc(N)c45)ccc32)c1 [GSK2608899] | 0 | 10 | 34 | 0 | 4 | 12 | 10 | 19 | 0 | 9 | 0 | 0 | 4 | 17 | 1 | 10 | 31 | 0 | 18 | 1
CN(c1ccc2c(c1)nc(NCc1ccccc1)n2C)c1ccnc(Nc2ccc(CS(C)(=O)=O)cc2)n1.Cl [GW811603] | 23 | 44 | 0 | 79 | 0 | 0 | 0 | 0 | 0 | 0 | 0 | 79 | 62 | 100 | 36 | 0 | 0 | 0 | 0 | 0
Cc1ccc(O)cc1Nc1ccnc2cc(-c3ccc(CN4CCCCC4)o3)ccc12 [GW557777] | 0 | 0 | 0 | 0 | 5 | 0 | 0 | 0 | 0 | 0 | 13 | 0 | 0 | 0 | 0 | 0 | 0 | 0 | 96.5 | 97.8
Cl.O=C(Nc1ccc(Oc2ccc3[nH]c(NC(=O)c4ccco4)nc3c2)cc1)Nc1cc(C(F)(F)F)ccc1F [GW683134] | 0 | 10 | 0 | 0 | 0 | 8 | 0 | 7 | 0 | 0 | 0 | 0 | 0 | 4 | 0 | 0 | 0 | 9 | 0 | 0
Cc1ccccc1CC(=O)N1CCc2cc(-c3cn(C)c4ncnc(N)c34)ccc21 [GSK2603346] | 0 | 15 | 0 | 5 | 0 | 0 | 0 | 15 | 20 | 0 | 2 | 0 | 0 | 0 | 0 | 51 | 22 | 35 | 18 | 0
Cc1ccc(-c2ccc3occ(-c4ccc(S(C)=O)cc4)c3c2)nn1 (centres unmarked) | 0 | 42 | 17 | 58 | 0 | 0 | 11 | 0 | 9 | 0 | 0 | 0 | 2 | 1 | 0 | 0 | 0 | 13 | 30 | 9
Nc1cccc(-c2ccc3c(N)n[nH]c3c2)c1 [GSK2193613] | 0 | 28 | 0 | 16 | 0 | 4 | 8 | 0 | 0 | 0 | 0 | 0 | 4 | 68 | 11 | 61 | 0 | 20 | 0 | 2
Cc1ccc(Nc2ccnc(Nc3ccc(C)c(F)c3)n2)cc1O.Cl [GW582868] | 27 | 47 | 5 | 70 | 0 | 0 | 0 | 23 | 0 | 0 | 0 | 3 | 0 | 0 | 6 | 0 | 25 | 0 | 0 | 0
CN(C)CCOc1ccc(-c2cc(-c3ccc(Cl)c(O)c3)c(-c3ccncc3)[nH]2)cc1.Cl.Cl [SB-684387] | 45 | 54 | 7 | 20 | 33 | 10 | 0 | 39 | 0 | 3 | 4 | 11 | 31 | 0 | 26 | 2 | 14 | 3 | 14 | 2
Fc1cc(Cl)ccc1Nc1ccnc2cc(-c3ccc(CN4CCSCC4)o3)ccc12 [GW560106] | 30 | 59 | 9 | 74 | 27 | 22 | 0 | 0 | 0 | 0 | 0 | 0 | 97.6 | 14 | 13 | 21 | 23 | 0 | 24 | 19
CC(C)(C)c1ccc(C(=O)Nc2cn3cc(-n4ccnc4)ccc3n2)cc1 | 2 | 4 | 0 | 95.3 | 37 | 0 | 0 | 10 | 0 | 0 | 24 | 10 | 0 | 7 | 15 | 0 | 10 | 23 | 0 | 12
Cc1ccc(C)c(NC(=O)Nc2ccc(C)c(-c3ccc(C(=O)Nc4ccncc4)cc3)c2)c1 [GSK1398473] | 0 | 0 | 8 | 2 | 27 | 20 | 17 | 26 | 0 | 0 | 0 | 0 | 0 | 0 | 4 | 10 | 0 | 32 | 8 | 3

Source: article PMC5540273 (PLoS ONE, 2017)
